Results filed as inconclusive are left out. Activity calls are given as the source filed them. Unless noted, calls follow the shape of the dose curve; as a rule, active = well fitted curve in the direction sought with a large enough effect in the repeat runs; inconclusive = weak or mixed curves; inactive = no such curve, though single readings can be large; an effect the other way counts as inactive or inconclusive.

In PubChem BioAssay (Tox21) one finds outcome and Potency data, which are given here for twelve compounds.

Assay [1] in a line: qHTS assay to test for compound auto fluorescence at 535 nm (green) in HEK293 cells (AID 720680). A general note: Quantitative high-throughput screening tests each substance at several concentrations.
Assay [2] in a line: qHTS assay to test for compound auto fluorescence at 460 nm (blue) in HEK293 cell free culture (AID 720681). The method in brief: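 Compounds were added to cell-free DMEM with 10% FBS and fluorescence read directly. The blue channel used 405 nm excitation and 460 nm emission, with triamterene as the reference fluorophore.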
Assay [3] can be described thus: qHTS assay to test for compound auto fluorescence at 535 nm (green) in HEK293 cell free culture (AID 720682). In short, it runs like this: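 DMEM + 10% FBS, cell-free; cpd or DMSO pinned in; Ex485/Em535 read; output as fluorescein-equivalent signal.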
A short description of assay [4]: qHTS assay to test for compound auto fluorescence at 590 nm (red) in HEK293 cell free culture (AID 720683). In short, it runs like this: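 Cell-free wells of DMEM with 10% FBS received compound, and intrinsic fluorescence was read at excitation/emission 540/590 nm. Values expressed as equivalence to Rose Bengal sodium.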
Assay [5] in a line: qHTS assay to test for compound auto fluorescence at 590 nm (red) in HepG2 cell free culture (AID 720684). In short, it runs like this: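 Auto fluorescence equivalency versus Rose Bengal sodium, red channel Ex/Em 540/590 nm; compounds in cell-free MEM/10% FBS; DMSO vehicle control.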
Assay [6] is described as follows: qHTS assay to test for compound auto fluorescence at 460 nm (blue) in HepG2 cell free culture (AID 720685). In short, it runs like this: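 Cell-free plates of MEM plus 10% FBS received 23 nL compound or DMSO vehicle; blue-channel (405/460 nm) intensity scored against triamterene as reference fluorophore.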
A short description of assay [7]: qHTS assay to test for compound auto fluorescence at 535 nm (green) in HepG2 cell free culture (AID 720686).
The nature of assay [8]: qHTS assay to test for compound auto fluorescence at 460 nm (blue) in HepG2 cells (AID 720687). In short, it runs like this: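 HepG2 cells in MEM with 10% FBS, attached overnight at 37 C, were exposed to compound or DMSO for 1 hr at 37 C, 5% CO2. Blue fluorescence was read at 405/460 nm, with triamterene as reference fluorophore.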
In assay [9] the target is Glucocorticoid receptor (Homo sapiens) (UniProt P04150). As to the kind of experiment: qHTS assay to identify small molecule agonists of the glucocorticoid receptor (GR) signaling pathway (AID 720691; active = well fitted activation curve with a large enough effect in the signal ratio in the repeat runs, not every such curve was filed as active; the % refers to the signal ratio; also: potency is read from the fitted curve at half-maximal effect). In short, it runs like this:
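Agonist-mode qHTS in HeLa cells stably expressing a glucocorticoid-response-element beta-lactamase reporter. Fluorescence intensity read with FRET substrate (2 h, room temperature) after 18 h compound treatment at 37 C.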

For assay [10] the target is unchanged. Description: qHTS assay to identify small molecule antagonists of the glucocorticoid receptor (GR) signaling pathway (AID 720692; active = well fitted inhibition curve with a large enough effect in the signal ratio in the repeat runs, not every such curve was filed as active; the % refers to the signal ratio). In short, it runs like this: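 Inhibition of dexamethasone-driven (5 nM final) beta-lactamase expression was measured in GRE-reporter HeLa cells over 18 h at 37C. Fluorescence was read after 2 h with the B/G FRET substrate at room temperature.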

A short description of assay [11]: qHTS assay to identify small molecule antagonists of the glucocorticoid receptor (GR) signaling pathway - cell viability counter screen (AID 720693). Also: nearly all actives have a fitted effect of over 55% in size.
Assay [12] can be described thus: qHTS assay for identifying genotoxic compounds that show differential cytotoxicity against isogenic chicken DT40 cell lines with known DNA damage response pathways - wild type cell line (AID 743012). Also: nearly all actives have a fitted effect of over 60% in size. The method in brief: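 Viability by ATP luminescence (CellTiter-Glo, 30 min RT) after 40 h compound treatment at 37 C/5% CO2, using 300 parental DNA repair-proficient DT40 cells per well.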

Assay [13] can be described thus: qHTS assay for identifying genotoxic compounds that show differential cytotoxicity against isogenic chicken DT40 cell lines with known DNA damage response pathways - Rev3 mutant cell line (AID 743014). Also: nearly all actives have a fitted effect of over 55% in size.
Assay [14] can be described thus: qHTS assay to identify small molecule antagonists of the androgen receptor (AR) signaling pathway - cell viability counter screen (AID 743033; also: nearly all actives have a fitted effect of over 45% in size).
A short description of assay [15]: qHTS assay to identify small molecule antagonists of the androgen receptor (AR) signaling pathway using the MDA cell line - cell viability counter screen (AID 743041; also: nearly all actives have a fitted effect of over 45% in size). In short, it runs like this: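 Compound exposure lasted 16 h at 37C in MDA-kb2 AR-luc cells stimulated with R1881. Protease-based CellTiter-Fluor reagent was applied for the final 30 min and fluorescence measured.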

The nature of assay [16]: qHTS assay for identifying genotoxic compounds that show differential cytotoxicity against isogenic chicken DT40 cell lines with known DNA damage response pathways - Rad54/Ku70 mutant cell line (AID 743015). Also: nearly all actives have a fitted effect of over 60% in size.
Assay [17] concerns the target Androgen receptor (Homo sapiens) (UniProt P10275). As to the kind of experiment: qHTS assay to identify small molecule agonists of the androgen receptor (AR) signaling pathway using the MDA cell line (AID 743040; also: nearly all actives have a fitted effect of over 20% in size). The method in brief:
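Testing was done with the MDA-kb2 AR-luc line, a human breast carcinoma stably transfected with MMTV-luciferase containing AR and GR response elements. Cells were exposed 16 h at 37C before ONE-Glo luminescence detection.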

Assay [18] shares this target. As to the kind of experiment: qHTS assay to identify small molecule antagonists of the androgen receptor (AR) signaling pathway using the MDA cell line (AID 743042; also: nearly all actives have a fitted effect of over 55% in size). The method in brief:
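MDA-kb2 breast carcinoma cells carrying MMTV-luciferase (AR/GR responsive) were co-treated with compounds and the agonist R1881 for 16 h at 37C. Inhibition read as ONE-Glo luminescence; CellTiter-Fluor fluorescence measured in parallel for cytotoxicity.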

Assay [19] has the same target. Description: qHTS assay to identify small molecule antagonists of the androgen receptor (AR) signaling pathway (AID 743035; active = well fitted inhibition curve with a large enough effect in the signal ratio in the repeat runs, not every such curve was filed as active; the % refers to the signal ratio). In short, it runs like this: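 Antagonist mode: AR-bla HEK293 cells co-treated with test compounds and agonist R1881 for 16 h at 37C, 5% CO2. Beta-lactamase activity read as FRET fluorescence after 2 h room-temperature substrate loading.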
For assay [20] the target is unchanged. Description: qHTS assay to identify small molecule agonists of the androgen receptor (AR) signaling pathway (AID 743036; active = well fitted activation curve with a large enough effect in the signal ratio in the repeat runs, with a control signal flat, not every such curve was filed as active; the % refers to the signal ratio). The method in brief: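 Screening used 2,000 AR-bla HEK293 cells per well, treated 16 h at 37C with test compounds in DMSO alongside positive and DMSO-only controls; beta-lactamase activity was then read by LiveBLAzer B/G FRET fluorescence after 2 h at room temperature.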

Sequence of Androgen receptor (Homo sapiens) (P10275 whole entry, looked up): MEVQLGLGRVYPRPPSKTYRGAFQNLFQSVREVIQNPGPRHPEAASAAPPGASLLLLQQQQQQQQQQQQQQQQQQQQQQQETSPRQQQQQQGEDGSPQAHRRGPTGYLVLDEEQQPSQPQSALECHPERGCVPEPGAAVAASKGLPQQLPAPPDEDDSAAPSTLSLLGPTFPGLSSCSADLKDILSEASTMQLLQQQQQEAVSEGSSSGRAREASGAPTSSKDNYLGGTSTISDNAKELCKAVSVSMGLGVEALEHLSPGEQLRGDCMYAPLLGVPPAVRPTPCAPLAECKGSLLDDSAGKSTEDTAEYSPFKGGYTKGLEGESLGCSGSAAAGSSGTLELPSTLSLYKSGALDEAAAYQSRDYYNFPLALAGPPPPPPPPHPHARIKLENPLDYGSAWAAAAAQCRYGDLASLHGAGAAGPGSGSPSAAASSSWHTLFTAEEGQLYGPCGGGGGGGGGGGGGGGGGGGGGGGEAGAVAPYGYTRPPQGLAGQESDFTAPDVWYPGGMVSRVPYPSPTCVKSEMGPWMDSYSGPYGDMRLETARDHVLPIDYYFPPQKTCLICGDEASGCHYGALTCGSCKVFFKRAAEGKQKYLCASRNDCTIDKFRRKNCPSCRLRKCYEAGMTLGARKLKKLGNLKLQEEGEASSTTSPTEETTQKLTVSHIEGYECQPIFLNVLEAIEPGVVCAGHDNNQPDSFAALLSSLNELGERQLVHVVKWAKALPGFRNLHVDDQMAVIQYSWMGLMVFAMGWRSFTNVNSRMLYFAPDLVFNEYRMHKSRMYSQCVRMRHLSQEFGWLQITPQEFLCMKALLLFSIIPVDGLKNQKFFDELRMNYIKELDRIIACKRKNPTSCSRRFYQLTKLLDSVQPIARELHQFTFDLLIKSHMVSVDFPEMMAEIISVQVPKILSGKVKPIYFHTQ
Sequence of Glucocorticoid receptor (Homo sapiens) (P04150 whole entry, looked up): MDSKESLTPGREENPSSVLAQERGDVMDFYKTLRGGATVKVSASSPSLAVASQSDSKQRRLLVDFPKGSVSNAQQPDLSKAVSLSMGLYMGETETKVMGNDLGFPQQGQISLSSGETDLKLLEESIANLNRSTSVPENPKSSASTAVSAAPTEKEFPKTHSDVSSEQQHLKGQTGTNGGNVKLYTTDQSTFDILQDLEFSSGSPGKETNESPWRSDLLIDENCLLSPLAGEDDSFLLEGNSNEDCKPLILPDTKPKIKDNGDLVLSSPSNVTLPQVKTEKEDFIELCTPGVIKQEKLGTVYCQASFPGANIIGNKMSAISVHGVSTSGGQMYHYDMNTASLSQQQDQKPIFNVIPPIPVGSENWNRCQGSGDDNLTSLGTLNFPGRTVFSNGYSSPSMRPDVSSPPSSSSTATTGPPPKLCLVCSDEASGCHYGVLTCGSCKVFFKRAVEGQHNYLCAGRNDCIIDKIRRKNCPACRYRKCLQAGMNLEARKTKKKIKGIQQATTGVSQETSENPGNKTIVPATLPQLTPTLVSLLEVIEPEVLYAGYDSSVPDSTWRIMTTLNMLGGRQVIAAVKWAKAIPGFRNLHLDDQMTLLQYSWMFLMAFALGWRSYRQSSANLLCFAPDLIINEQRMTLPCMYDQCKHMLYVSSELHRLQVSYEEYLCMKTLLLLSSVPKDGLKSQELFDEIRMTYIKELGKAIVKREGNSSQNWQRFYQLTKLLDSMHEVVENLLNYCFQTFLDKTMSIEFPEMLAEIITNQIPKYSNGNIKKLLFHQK

With `NS(=O)(=O)c1cc(C(=O)O)cc(N2CCCC2)c1Oc1ccccc1`, the outcome in assay [1], in [2], in assay [3], in [4], in [5] and in assay [6] was inactive. Also, the outcome in assay [7], in [8] and in assay [11] was inactive. Besides, in assay [9], the Potency is 9.1 µM (active). Besides, the Potency result in assay [10], in assay [12], in assay [13], in [14] and in assay [15] was “inactive” in each case.
In the case of `O=C(O)CN(CCOCCOCCN(CC(=O)O)CC(=O)O)CC(=O)O`, the outcome in [1], in assay [2], in [3], in [4], in assay [5] and in assay [6] was inactive. Besides, the outcome in [7], in assay [8] and in assay [11] was inactive. Also, the Potency entry in assay [9], in [10], in assay [12], in [13], in [14] and in [15] was “inactive” each time.
Consider `C=C(C)CS(=O)(=O)O`, for which the result in [1], in assay [2], in [3], in assay [4], in [5] and in [6] was inactive. In addition, the compound was called inactive in assay [7], in [8] and in assay [11]. For the same compound, the Potency result in assay [9], in assay [10], in assay [13], in assay [16], in assay [14] and in [17] was “inactive” throughout. For the same compound, the Potency entry in assay [15] and in assay [18] was “inactive” in each case.
On to `COc1ccc2c(c1)c(CC(=O)OCC(=O)O)c(C)n2C(=O)c1ccc(Cl)cc1`, for which the call in assay [1], in assay [2], in assay [3], in assay [4], in assay [5] and in assay [6] was inactive. The compound was classed as inactive in assay [7], in assay [8], in [11] and in assay [19]. Also, the Potency entry in assay [9], in [12], in [13], in [14], in [17] and in assay [15] was “inactive” throughout. Besides, the Potency entry in assay [18] is “inactive”.
As for `N[C@H](C(=O)O)c1ccc(O)cc1`, the compound was classed as inactive in assay [1], in assay [2], in [3], in assay [4], in assay [5] and in assay [6]. In addition, the call in assay [7], in assay [8] and in assay [11] was inactive. Moreover, the Potency entry in [9], in [10], in assay [12], in [13], in assay [14] and in assay [15] was “inactive” each time.
Take `COC(=O)c1cc(C(=O)OC)cc(S(=O)(=O)O)c1`: the outcome in assay [1], in assay [2], in [3], in assay [4], in assay [5] and in assay [6] was inactive. Also, the outcome in assay [7], in [8] and in assay [11] was inactive. Also, the Potency result in [9], in [12], in [13], in assay [16], in assay [14] and in assay [15] was “inactive” throughout.
As to `CC1(C)C(O)C(C)(C)C1O` (configuration not stated), the compound was classed as inactive in assay [1], in assay [2], in assay [3], in [4], in [5] and in assay [6]. For the same compound, the compound was classed as inactive in assay [7], in assay [8], in assay [11] and in [19]. The Potency entry in [9], in assay [10], in assay [12], in assay [13], in [14] and in assay [17] was “inactive” in each case. Moreover, the Potency result in assay [15] and in [18] was “inactive” each time.
Consider `CN1CCC(=C2c3ccccc3CC(=O)c3sccc32)CC1`, for which the result in [1], in [2], in assay [3], in assay [4], in [5] and in assay [6] was inactive. Further, the outcome in assay [7], in [8] and in [11] was inactive. The Potency entry in [9], in [10], in [14] and in assay [15] was “inactive” each time.
Turning to `CCO/C([O-])=N/c1c[n+](N2CCOCC2)no1`, the compound was classed as inactive in assay [1], in assay [2], in assay [3], in assay [4], in [5] and in assay [6]. For the same compound, the outcome in assay [7], in [8] and in assay [11] was inactive. Further, the Potency entry in [9], in [10], in assay [12], in assay [16], in [14] and in assay [15] was “inactive” in each case.
Regarding `CCN1CCC[C@H]1CNC(=O)c1cc(S(N)(=O)=O)ccc1OC`, the compound was classed as inactive in assay [1], in [2], in [3], in [4], in assay [5] and in [6]. In addition, the call in assay [7], in [8], in [11], in [19] and in assay [20] was inactive. Moreover, the Potency entry in [9], in [12], in assay [13], in [14], in assay [17] and in assay [15] was “inactive” throughout. Further, the Potency result in assay [18] is “inactive”.
Regarding `CCCc1cc(C(N)=S)ccn1`, the result in assay [1], in assay [2], in [3], in [4], in assay [5] and in assay [6] was inactive. The call in assay [7], in assay [8] and in [11] was inactive. The Potency entry in [9], in assay [12], in assay [13], in [16], in [14] and in assay [15] was “inactive” each time.
As for `CCC(C)C1CCCCC1=O` (configuration not stated), the outcome in assay [1], in [2], in [3], in assay [4], in assay [5] and in assay [6] was inactive. Besides, the compound was classed as inactive in [7], in assay [8] and in assay [11]. Moreover, the Potency result in [12], in assay [13], in assay [16], in assay [14] and in assay [15] was “inactive” each time.
